Data from PubChem BioAssay AID2803 (The Scripps Research Institute Molecular Screening Center, 2010).
The campaign covered roughly 2,000 compounds. About 1,300 (65%) were called active. The set was probably picked from earlier hits. Only a sample is shown. A number with no mark means an inactive call. No stated cut-off is given here; in the data, active means inhibition above about 43%; inactive means the rest.

biological target: Prolyl endopeptidase-like (Homo sapiens) (UniProt Q4J6C6); assay: human PREPL enzyme inhibitors, confirmation, biochemical, fluorescence polarization (AID 2803); conditions: recombinant PREPL, fluorescence polarization activity probe; at 5.96 µM; hits give high values;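 further: 0% = protein with DMSO and 100% = wells lacking protein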
Sequence (Q4J6C6 whole entry, looked up): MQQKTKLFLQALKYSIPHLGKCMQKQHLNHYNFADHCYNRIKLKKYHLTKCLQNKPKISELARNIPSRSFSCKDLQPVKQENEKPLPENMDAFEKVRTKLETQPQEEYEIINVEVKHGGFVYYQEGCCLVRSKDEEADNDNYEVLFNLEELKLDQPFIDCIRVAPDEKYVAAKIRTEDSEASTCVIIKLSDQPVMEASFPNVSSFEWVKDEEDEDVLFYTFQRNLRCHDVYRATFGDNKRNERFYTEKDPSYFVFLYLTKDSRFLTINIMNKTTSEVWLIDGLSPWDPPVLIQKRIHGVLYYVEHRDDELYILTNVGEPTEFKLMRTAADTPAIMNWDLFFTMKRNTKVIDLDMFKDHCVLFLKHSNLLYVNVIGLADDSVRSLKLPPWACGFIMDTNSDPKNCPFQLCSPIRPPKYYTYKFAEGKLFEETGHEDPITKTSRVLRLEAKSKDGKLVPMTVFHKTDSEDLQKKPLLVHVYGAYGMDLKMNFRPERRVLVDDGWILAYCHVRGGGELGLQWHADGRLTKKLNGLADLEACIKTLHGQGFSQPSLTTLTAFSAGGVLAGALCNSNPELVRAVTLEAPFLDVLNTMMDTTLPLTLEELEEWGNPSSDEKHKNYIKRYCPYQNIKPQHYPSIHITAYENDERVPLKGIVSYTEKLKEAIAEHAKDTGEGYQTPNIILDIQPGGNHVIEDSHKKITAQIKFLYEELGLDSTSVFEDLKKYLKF

Row | Structure (SMILES) | inhibition
1 | O=C(NCC(c1cccnc1)N1CCN(c2ccccc2)CC1)Oc1ccccc1 (stereo not drawn) | 39.3%
2 | COc1ccc2[nH]c3c(c2c1)CCN[C@H]3C | 23.7%
3 | CCOc1cccc(=NC2CCCCC2)c2c(C)[nH]c(C)c12 | 54.4% (active)
